Screening data (PubChem BioAssay)
A selection: hits, their analogues and other compounds. The true share with any hit is near 19%.
ELG1 repair inh = inhibitors of ELG1-dependent DNA repair in HEK293T cells | HEK293T ELG1-luciferase reporter, luminescence, 16 h; DNA damage induced by 5-fluorouridine | Potency, µM (top dose mostly 46.1 µM), most hits filed as inhibitors | 330,000 compounds, 2.3% hits | AID 504467; note: nearly all actives have a fitted effect of over 55% in size
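In this reporter screen, reduction of luminescence relative to DMSO vehicle indicated activity. Compounds and 5-fluorouridine were added together to 2,000 cells per well, incubated for 16 hr at 37 °C, then developed with ONE-Glo.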
TDP1 cell noCPT = qHTS for Inhibitors of human tyrosyl-DNA phosphodiesterase 1 (TDP1): qHTS in cells in absence of CPT; DT40 Tdp1-/- hTDP1 cells, no CPT, ATP luminescence, 48 h; 420,000 compounds, 15% hits; Potency, µM (highest dose often 46.2 µM), hits mostly inhibitors; note: nearly all actives have a fitted effect of over 55% in size
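Growth of hTDP1-complemented DT40 Tdp1-knockout cells is measured by ATP luminescence after at least 48 hr compound exposure at 37 °C, with DMSO substituting for the 20 nM CPT used in the parallel screen.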
HT1080 IDH1KD tx = toxicity to HT-1080 IDH1 knockdown cells (counter line); HT-1080 IDH1 knockdown viability, ATP luminescence, 48 h; Potency, µM (titrated, usually from 46.1 µM), hits mostly cytotoxic; 360,000 compounds, 2% hits
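CellTiter-Glo luminescence after 48 h compound exposure at 37 degrees C of IDH1-knockdown HT-1080 cells in 5% FBS RPMI. %Activity scaled between DMSO wells and cell-free media wells, with curves fitted and assigned curve classes.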
DT40 TDP1 CPT = growth inhibition of DT40 Tdp1-/-;hTDP1 cells with camptothecin (screen for TDP1 inhibitors); chicken DT40 Tdp1-/-;hTDP1 cells + 20 nM CPT, ATP luminescence, 48 h; Potency, µM (highest dose often 46.2 µM), most hits filed as inhibitors; 420,000 compounds, 12% hits; note: nearly all actives have a fitted effect of over 55% in size
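Chicken DT40 Tdp1-/- cells stably complemented with human TDP1 were seeded at 400 cells/well in medium containing 20 nM camptothecin, exposed to pin-transferred compounds, and grown at 37 °C for at least 48 hr. Viability was read as ATP luminescence.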
IL1B secr inh = inhibitors of inflammasome signaling (IL-1 beta secretion); THP-1 LPS/ATP IL-1B secretion, AlphaLISA, 16 h; hits give low values; activity change, % at 57.5 µM; 360,000 compounds, 4.7% hits; in the data active = activity change below about -50%; inconclusive = mostly about -30% to -49%
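Secreted IL-1B measured by AlphaLISA bead assay after 16 h compound exposure of THP-1 cells; compounds (final up to 57.5 uM) added 1 h before LPS (250 ng/mL) and ATP (1.25 mM) stimulation; lower signal means less secretion.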
HT1080NT lethal = kills 2HG-producing HT-1080-NT fibrosarcoma cells | HT-1080-NT fibrosarcoma viability, CellTiter-Glo ATP luminescence, 48 h | Potency, µM (doses to about 46.1 µM), most hits filed as cytotoxic | 360,000 compounds, 1.6% hits;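 note: NT is the 2HG producing partner of a matched IDH1 knockdown line; nearly all actives have a fitted effect of over 55% in size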
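Fibrosarcoma NT cells, 750 per well in 5% FBS RPMI, were exposed to compound for 48 hours. Viability: CellTiter-Glo luminescence.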
Of the large screens only hits and unclear results are named; the others gave an inactive call. Unless noted, calls come from the whole dose curve; as a rule, active = well fitted curve in the direction sought with a large enough effect; inconclusive = small, poorly fitted or top-dose-only effect, or another doubt; inactive = no such curve, though single readings can be large; an effect the other way counts as inactive or inconclusive.

CC1O[C@@H](O[C@H]2C(Oc3cc(O)c4c(c3)OC(c3ccc(O)cc3)CC4=O)OC(CO)C(O)C2O)C(O)C(O)C1O (some centres undefined)	none (no result: ELG1 repair inh, HT1080 IDH1KD tx, IL1B secr inh, HT1080NT lethal)
CCC(=O)O[C@]1(C(=O)CCl)[C@@H](C)C[C@H]2[C@@H]3C[C@H](F)C4=CC(=O)C=C[C@]4(C)[C@@]3(F)[C@@H](O)C[C@@]21C	TDP1 cell noCPT 19µM, DT40 TDP1 CPT inconclusive (no result: ELG1 repair inh, HT1080 IDH1KD tx, IL1B secr inh, HT1080NT lethal)
OC(CN1C2=NCCN2c2ccccc21)c1ccc2c(c1)OCO2 (centres undefined)	TDP1 cell noCPT 23µM, HT1080 IDH1KD tx inconclusive, DT40 TDP1 CPT inconclusive, HT1080NT lethal inconclusive
C[C@@H]1C(=O)N(c2ccccc2)[C@@H]1c1ccncc1	none
COC(=O)CN1C(=O)CSc2ccc(S(=O)(=O)Nc3cccc(Br)c3)cc21	TDP1 cell noCPT inconclusive (no result: ELG1 repair inh, HT1080 IDH1KD tx, IL1B secr inh, HT1080NT lethal)
CCC(C)NS(=O)(=O)c1cc2c3c(c1)CCN3C(=O)CC2 (centres undefined)	ELG1 repair inh inconclusive
CCOc1ccc(C(=O)OC(C)C(=O)N2CCN(Cc3ccccc3)CC2)cc1 (centres undefined)	ELG1 repair inh inconclusive, TDP1 cell noCPT 18µM, DT40 TDP1 CPT 16µM
COc1ccc(-c2cc([C@H]3[C@@H]4C=CCC[C@@]4(C)C(=O)N3Cc3ccccc3)ccc2F)cc1	TDP1 cell noCPT 25.9µM, HT1080 IDH1KD tx inconclusive, DT40 TDP1 CPT inconclusive
CC1CCCCN1S(=O)(=O)c1ccc(C(=O)Nc2nnc(-c3ccco3)o2)cc1 (centres undefined)	ELG1 repair inh inconclusive, TDP1 cell noCPT 26µM, DT40 TDP1 CPT 15µM
CCN(C[C@H]1N[C@@](Cc2ccccc2)(C(=O)OC)[C@H]2C(=O)N(C)C(=O)[C@@H]12)S(=O)(=O)c1ccc(OC)cc1	ELG1 repair inh inconclusive, TDP1 cell noCPT 15µM, DT40 TDP1 CPT 15µM
CC1CCC(NC(=O)c2ccc3c(c2)N(Cc2ccccc2)C(=O)c2ccccc2S3(=O)=O)CC1 (centres undefined)	DT40 TDP1 CPT inconclusive (no result: ELG1 repair inh, HT1080 IDH1KD tx, IL1B secr inh, HT1080NT lethal)
CCCCCSc1nc2c(cnn2-c2ccccc2)c(=O)[nH]1	TDP1 cell noCPT inconclusive, HT1080 IDH1KD tx inconclusive, DT40 TDP1 CPT inconclusive, HT1080NT lethal inconclusive
CC(C)CCNC(=S)Nc1ccc(Br)cc1	ELG1 repair inh inconclusive, TDP1 cell noCPT 16µM, DT40 TDP1 CPT inconclusive
COc1cc2c(cc1OC)C(C)N(C(=O)Cn1ncc3c1-c1ccccc1OC3)CC2 (centres undefined)	ELG1 repair inh inconclusive, TDP1 cell noCPT inconclusive, DT40 TDP1 CPT inconclusive
COc1ccc(CCNC(=O)CCCn2c(=O)c3ccccc3n(CC(=O)Nc3ccccc3C)c2=O)cc1OC	none (no result: ELG1 repair inh, HT1080 IDH1KD tx, IL1B secr inh, HT1080NT lethal)
CCOc1ccc2ccccc2c1/C=N/NC(=O)c1cc(C)[nH]n1	IL1B secr inh inconclusive
O=c1c2ccccc2ncn1Cc1ccc(Cl)c(Cl)c1	none
O=C(c1sc2ccccc2c1Cl)N(Cc1ccco1)C1CCS(=O)(=O)C1 (centres undefined)	TDP1 cell noCPT 26µM, DT40 TDP1 CPT inconclusive
Clc1ccc(Cl)c(OCCCCN2CCNCC2)c1	TDP1 cell noCPT inconclusive, HT1080 IDH1KD tx inconclusive, DT40 TDP1 CPT 5.8µM, IL1B secr inh -74, HT1080NT lethal inconclusive
Clc1ccc(OCCCCCN2CCCC2)c(Br)c1	TDP1 cell noCPT 23µM, HT1080 IDH1KD tx inconclusive, DT40 TDP1 CPT inconclusive, IL1B secr inh inconclusive, HT1080NT lethal inconclusive
Cc1ccc(Cn2c(C(C)Nc3nc(-c4ccc(F)cc4)cs3)nc3cc(C(F)(F)F)ccc32)cc1 (centres undefined)	TDP1 cell noCPT inconclusive, DT40 TDP1 CPT 20.6µM (no result: ELG1 repair inh)
NS(=O)(=O)c1ccc(CCNc2ccc(C(F)(F)F)cn2)cc1	none
CC1(C)O[C@@H]2C[C@H]3[C@@H]4CCC5=CC(=O)C=C[C@]5(C)[C@@]4(F)[C@@H](O)C[C@]3(C)[C@]2(C(=O)CO)O1	ELG1 repair inh inconclusive, HT1080 IDH1KD tx inconclusive, DT40 TDP1 CPT inconclusive, IL1B secr inh inconclusive, HT1080NT lethal inconclusive
CC1CCCCN1C(=O)/C=C/c1ccccc1[N+](=O)[O-] (centres undefined)	TDP1 cell noCPT inconclusive
Nc1nc(SCC(=O)N2CCCC2)[nH]c(=O)c1-c1ccccc1	TDP1 cell noCPT 26µM, DT40 TDP1 CPT inconclusive
CCC(c1nnnn1CCc1ccccc1)N(Cc1ccco1)Cc1cc2cc(C)cc(C)c2[nH]c1=O (centres undefined)	ELG1 repair inh inconclusive, TDP1 cell noCPT 23µM, DT40 TDP1 CPT 18µM, IL1B secr inh -53
Cc1ccc(N2CCN(C(=O)C(=O)c3cccc(Br)c3)CC2)cc1	TDP1 cell noCPT inconclusive, DT40 TDP1 CPT inconclusive (no result: ELG1 repair inh)
CC(=O)C[C@H](O)CC(=O)[C@H]1OC(=O)[C@H](C)C/C=C\Cc2ccccc21	ELG1 repair inh inconclusive
